Drawing on PubChem BioAssay AID624255 (Broad Institute, 2012), this text covers inhibition for 29 molecules.

Out of some 77,000 compounds screened, about 4,600 (6%) were called active. Another 1% or so got no clear call; they are omitted.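 The calls were made as follows: active = mean inhibition above about 93%, with at least 55% of replicates each passing it (limit read from the data, passing the limit was not always enough); inconclusive = only one of those two conditions holds; inactive = neither condition holds.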 The entries come from a sample that favours actives as a whole.

A short description of this test: growth inhibition of T. cruzi in host fibroblasts – cell-based, beta-gal Tulahuen parasites, NIH3T3 host, luminescence, primary screen (AID 624255). The conditions noted are these: T. cruzi beta-gal in NIH3T3, GalScreen luminescence, 90 h; at 8.34 µM; stronger effect = higher value.
As usually defined, the inhibition is the change of the read-out against control, counted positive when it falls. For `CO[C@H]1CC[C@H]2CCOc3c(C#N)cccc3C(=O)N(C)CC3(CCCCC3)CC(=O)N(C)C[C@@H]1O2`, the inhibition was 13.3% (inactive).
As for `C[C@@H](O)C#Cc1ccc([C@H]2[C@@H](CO)N3CCCCN(CC4CC4)C[C@@H]23)cc1`, the inhibition is 29.6% (inactive).
Turning to `COc1ccc(S(=O)(=O)N(C)C[C@@H]2OCCCC[C@@H](C)Oc3ccc(N(C)C)cc3C(=O)N([C@@H](C)CO)C[C@@H]2C)cc1`, the inhibition was 46.8% (inactive).
Turning to `C[C@@H]1CN([C@@H](C)CO)C(=O)c2cccc(NC(=O)Nc3cccc4ccccc34)c2O[C@H]1CN(C)S(=O)(=O)c1ccccc1`, the inhibition was 41.2% (inactive).
As to `COc1ccc(NC(=O)N2C[C@H](O)COC[C@H]3O[C@@H](CC(=O)N4CCN(C)CC4)CC[C@@H]32)cc1`, the inhibition was 7.94% (inactive).
Turning to `COc1ccc(NC(=O)Nc2ccc3c(c2)C(=O)N([C@H](C)CO)C[C@H](C)[C@@H](CN(C)S(=O)(=O)c2ccc(OC)cc2)OCCCC[C@H](C)O3)cc1`, the inhibition is -12% (inactive).
With `C[C@@H]1CN([C@H](C)CO)S(=O)(=O)c2ccc(C#CCN(C)C)cc2O[C@@H]1CN(C)C`, the inhibition is -35.4% (inactive).
For `C[C@H](CO)N1C[C@H](C)[C@H](CN(C)S(=O)(=O)c2ccc(F)cc2)OCCCC[C@H](C)Oc2ccc(NS(=O)(=O)c3ccc(Cl)cc3)cc2C1=O`, the inhibition was 97.6% (active).
The figure for `COCC(=O)N1CC[C@H]2[C@H](CO)Nc3ccc(-c4ccc(C(=O)N(C)C)cc4)cc3[C@H]21` is 90.6% (inactive); for `C[C@H]1CN([C@@H](C)CO)C(=O)c2c(c3ccccc3n2C)-c2ccccc2CO[C@H]1CN(C)S(=O)(=O)c1ccc(C#N)cc1` it is 29.4% (inactive).
Consider `CN1c2ccc(-c3ccccc3)cc2[C@@H]2[C@@H](CCN2C(=O)c2ccncc2)[C@@H]1CO`, for which the inhibition was 103% (active).
For `CCCNC(=O)C[C@H]1CC[C@@H]2[C@H](COC[C@H](O)CN2S(=O)(=O)c2ccccc2F)O1`, the inhibition was 11.7% (inactive).
Under `CC(=O)N1[C@@H](CO)[C@@H]2c3ccccc3N(S(=O)(=O)c3ccccc3)C[C@@H]21` stands 17.9% (inactive).
Under `CCN(C[C@H]1[C@H](c2ccccc2)[C@H](CO)N1C(=O)C1CC1)C(=O)NC1CCCC1` stands 96.5% (active).
`C[C@H]1CN([C@@H](C)CO)C(=O)c2cccc(NS(=O)(=O)c3cn(C)cn3)c2O[C@H]1CN(C)C(=O)Nc1ccc2c(c1)OCO2`: the inhibition is -234% (inactive).
For the molecule `CNC[C@H]1OCCCC[C@@H](C)Oc2ccc(NC(=O)Nc3ccc(C(F)(F)F)cc3)cc2C(=O)N([C@H](C)CO)C[C@H]1C`, the inhibition was 69.3% (inactive).
On to `Cc1cccc(-c2ccc([C@H]3[C@@H](CO)N4CCCCN(Cc5cncnc5)C[C@H]34)cc2)c1`, for which the inhibition is 104% (active).
On to `Cn1cnc(S(=O)(=O)N2C[C@H](O)COC[C@@H]3O[C@H](CC(=O)NC4CCCC4)CC[C@H]32)c1`, for which the inhibition was 5.65% (inactive).
Consider `COc1ccccc1S(=O)(=O)Nc1ccc2c(c1)C(=O)N(C)C[C@H](OC)[C@H](C)CN[C@H](C)CO2`, for which the inhibition is 9.95% (inactive).
Regarding `O=C(Nc1cc(Cl)cc(Cl)c1)N[C@@H]1CC[C@H](CCNS(=O)(=O)c2cccc(F)c2)O[C@H]1CO`, the inhibition was 17.2% (inactive).
As for `CCNC(=O)Nc1ccc2c(c1)C(=O)N(C)[C@H]1CC[C@H](CC(=O)NCC3CCCCC3)O[C@@H]1CO2`, the inhibition is 25.8% (inactive).
With `N#C[C@@H]1[C@@H](c2ccc(C#Cc3cccc(F)c3)cc2)[C@@H](CO)N1C(=O)C1CCC1`, the inhibition was 101% (active).
As to `C[C@@H]1CN([C@H](C)CO)S(=O)(=O)c2ccc(C3=CCCC3)cc2O[C@H]1CN(C)C(=O)c1ccccc1`, the inhibition is -0.873% (inactive).
`C[C@@H](O)C#Cc1ccc([C@H]2[C@@H](CO)N3CCCCN(S(=O)(=O)c4ccccc4)C[C@@H]23)cc1`: the inhibition was 59.2% (inactive).
In the case of `Cc1noc(C)c1S(=O)(=O)Nc1ccc2c(c1)C(=O)N([C@@H](C)CO)C[C@@H](C)[C@H](CN(C)S(=O)(=O)c1ccc(Cl)cc1)OCCCC[C@H](C)O2`, the inhibition is 96.3% (active).
Turning to `O=C([C@H]1[C@H](CO)[C@H]2Cn3c(ccc(C4=CCCCC4)c3=O)[C@@H]1N2)N1CCCCC1`, the inhibition was 60.4% (inactive).
The figure for `N#C[C@H]1[C@H](c2ccc(-c3ccccc3)cc2)[C@@H](CO)N1C(=O)Cc1ccccc1` is 79.5% (inactive).
On to `O=C(C[C@@H]1CC[C@@H](NS(=O)(=O)c2ccccc2)[C@H](CO)O1)NCc1ccc(Cl)c(Cl)c1`, for which the inhibition was -48.5% (inactive).
In the case of `Cc1ccc(S(=O)(=O)N(C)C[C@@H]2OCCCC[C@@H](C)Oc3ccc(NS(=O)(=O)c4ccc(F)cc4)cc3C(=O)N([C@H](C)CO)C[C@H]2C)cc1`, the inhibition is 110% (active).
